Screening data as filed in PubChem.
The list is not random: actives were taken first. Their share in the collection is about 19%.
TDP1 cell noCPT – qHTS for Inhibitors of human tyrosyl-DNA phosphodiesterase 1 (TDP1): qHTS in cells in absence of CPT; DT40 Tdp1-/- hTDP1 cells, no CPT, ATP luminescence, 48 h; 420,000 compounds, 15% hits; Potency, µM (highest dose often 46.2 µM), most hits filed as inhibitors; AID 686978, 2013; note: nearly all actives have a fitted effect of over 55% in size
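Cells were dispensed at 400 per well, compounds added by pin tool, plates incubated ≥48 hr at 37 °C, then CellTiter-Glo added for 30 min at room temperature before luminescence reading. Line: DT40 Tdp1-/- complemented with hTDP1; camptothecin omitted.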
TGFb inhibitor – qHTS for Inhibitors of TGF-b. HepG2 CAGA-GFP TGF-b/SMAD3 reporter, GFP fluorescence, 18 h; TGF-beta stimulated, 500 pg/mL final. Potency, µM (highest dose often 46.1 µM), usual class: inhibitors. 410,000 compounds, 1.2% hits; note: nearly all actives have a fitted effect of over 65% in size
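Using HEPG2 CAGA-GFP reporter cells at 1000 cells/well, we pinned test compounds, stimulated with recombinant TGF-beta (500 pg/mL final) and measured total well GFP after 18 h.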
IL1B secr inh – qHTS for Inhibitors of Inflammasome Signaling: IL-1-beta AlphaLISA Primary Screen | AID 743279, 2014 | THP-1 LPS/ATP IL-1B secretion, AlphaLISA, 16 h; active compounds read low | 360,000 compounds, 4.7% hits | activity change, % at 57.5 µM; in the data active = activity change below about -50%; inconclusive = mostly about -30% to -49%
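Secreted IL-1B measured by AlphaLISA bead assay after 16 h compound exposure of THP-1 cells; compounds (final up to 57.5 uM) added 1 h before LPS (250 ng/mL) and ATP (1.25 mM) stimulation; lower signal means less secretion.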
TDP1 inh – qHTS Assay for Inhibitors of Tyrosyl-DNA Phosphodiesterase (TDP1). Tyrosyl-DNA phosphodiesterase 1 (Homo sapiens), Q9NUW8. recombinant TDP1, AlphaScreen DNA substrate cleavage. Potency, µM (series often up to 130 µM), hits mostly inhibitors. 350,000 compounds, 0.28% hits; note: nearly all actives have a fitted effect of over 40% in size
Target sequence (Q9NUW8 whole entry, looked up): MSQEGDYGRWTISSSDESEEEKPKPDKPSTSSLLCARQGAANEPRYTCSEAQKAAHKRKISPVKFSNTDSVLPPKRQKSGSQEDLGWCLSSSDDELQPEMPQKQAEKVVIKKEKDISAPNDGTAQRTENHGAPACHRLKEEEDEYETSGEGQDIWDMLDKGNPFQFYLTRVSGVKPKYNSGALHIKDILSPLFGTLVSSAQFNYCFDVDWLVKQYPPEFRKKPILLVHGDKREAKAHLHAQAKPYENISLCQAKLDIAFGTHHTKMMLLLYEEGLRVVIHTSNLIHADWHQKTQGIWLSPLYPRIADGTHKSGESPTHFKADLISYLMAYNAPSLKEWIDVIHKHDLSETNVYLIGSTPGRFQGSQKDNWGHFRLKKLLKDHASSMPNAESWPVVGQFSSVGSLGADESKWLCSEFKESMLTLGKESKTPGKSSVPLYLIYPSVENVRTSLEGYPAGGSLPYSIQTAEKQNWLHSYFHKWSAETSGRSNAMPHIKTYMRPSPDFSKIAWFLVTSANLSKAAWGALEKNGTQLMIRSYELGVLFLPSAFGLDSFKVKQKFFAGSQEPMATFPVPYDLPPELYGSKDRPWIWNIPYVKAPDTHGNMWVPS
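Recombinant E. coli-expressed Tdp1 (1 nM) preincubated with compound 15 min at RT, then 5'-biotin/3'-phosphotyrosine-FITC DNA substrate (15 nM) added for 5 min. AlphaScreen beads (10 ug/ml) added, 10 min RT; tyrosine-FITC cleavage read as signal loss.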
HepG2 tox-1 – qHTS for Inhibitors of TGF-b: Cytotox Counterscreen; 410,000 compounds, 0.76% hits; HepG2 CAGA-GFP viability, ATP luminescence, 18 h; Potency, µM (series often up to 46.1 µM), usual class: cytotoxic
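CellTiter-Glo luminescence gave cytotoxicity after 18 hours at 37 degrees C. The cells were HepG2 CAGA-GFP in 1% FBS DMEM, stimulated with 500 pg/mL TGF-beta after compound addition. %Activity was normalised to no-cell wells (complete cell-killing) and DMSO (no toxicity), and curves were fitted and classified.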
DT40 TDP1 CPT – qHTS for Inhibitors of human tyrosyl-DNA phosphodiesterase 1 (TDP1): qHTS in cells in presence of CPT; chicken DT40 Tdp1-/-;hTDP1 cells + 20 nM CPT, ATP luminescence, 48 h; 420,000 compounds, 12% hits; Potency, µM (highest dose often 46.2 µM), hits mostly inhibitors; note: nearly all actives have a fitted effect of over 55% in size
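Cell growth measured by CellTiter-Glo luminescence after a minimum 48 h, 37 C compound exposure with 20 nM CPT in Tdp1-knockout DT40 cells stably expressing hTDP1, seeded 400/well; qHTS titration format.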
TGFb confirm – qHTS for Inhibitors of TGF-b: Confirmation of Cherry Picks | HepG2 CAGA-GFP TGF-b reporter, GFP fluorescence, 18 h; cells stimulated with TGF-beta, 500 pg/mL | Potency, µM (titrated, usually from 46.1 µM), usual class: inhibitors | 1,600 compounds, 63% hits | shares compounds with TGFb inhibitor; note: nearly all actives have a fitted effect of over 65% in size
HepG2 tox-2 – qHTS for Inhibitors of TGF-b: Cytotox Counterscreen for Cherry Picks; shares compounds with TGFb inhibitor; HepG2 CAGA-GFP viability, ATP luminescence, 18 h; cells stimulated with TGF-beta, 500 pg/mL; Potency, µM (doses to about 46.1 µM), hits mostly inhibitors; 1,600 compounds, 27% hits; AID 720535, 2013; note: nearly all actives have a fitted effect of over 70% in size
CCL64 TGFb inh – qHTS for Inhibitors of TGF-b: CCL64 Cells Orthogonal Assay for Cherry Picks | CCL64 CAGA-GFP reporter, TGF-b stimulated, GFP fluorescence, 18 h | shares compounds with TGFb inhibitor | Potency, µM (series often up to 46.1 µM), actives largely listed as inhibitors | AID 720536, 2013 | 1,600 compounds, 41% hits; note: nearly all actives have a fitted effect of over 65% in size
TGFb COP inh – qHTS for Inhibitors of TGF-b: Hit Validation in HepG2 Cells using COP promoter; shares compounds with TGFb inhibitor; HepG2 COP-GFP TGF-b reporter, GFP fluorescence, 18 h; cells stimulated by added recombinant TGF-beta; Potency, µM (doses to about 46.1 µM), hits mostly inhibitors; 1,600 compounds, 3% hits; AID 720537, 2013; note: nearly all actives have a fitted effect of over 70% in size
Each line names hits and unclear results; the compound was inactive in the other large screens (follow-up assays come after a bar, where shown); ! = repeats disagree. Unless noted, calls come from the whole dose curve; as a rule, active = well fitted curve in the direction sought with a large enough effect; inconclusive = small, poorly fitted or top-dose-only effect, or another doubt; inactive = no such curve, though single readings can be large; an effect the other way counts as inactive or inconclusive.

Cc1ccccc1C(=O)N1CCN(c2ccc(NC(=O)c3ccc([N+](=O)[O-])o3)cc2)CC1	TDP1 cell noCPT 2.3µM, TGFb inhibitor 3.2µM, IL1B secr inh -95, HepG2 tox-1 1.1µM, DT40 TDP1 CPT 5.2µM | TGFb confirm 6.5µM | HepG2 tox-2 16µM | CCL64 TGFb inh inactive | TGFb COP inh inconclusive
O=C(NNC(=O)c1ccc([N+](=O)[O-])o1)c1ccccc1	TDP1 cell noCPT inconclusive, TGFb inhibitor 7.9µM, DT40 TDP1 CPT inconclusive | TGFb confirm 16µM | HepG2 tox-2 18µM | CCL64 TGFb inh inactive | TGFb COP inh inactive
CCOC(=O)c1c(NC(=O)CSc2nc3c(c(=O)n(C)c(=O)n3C)n2C(C)C)sc(C)c1C	none
CC(C)N(CCNC(=O)C1CCCN(c2ncnc3c2nc2n3CCCCC2)C1)Cc1ccccc1 (centres undefined)	DT40 TDP1 CPT inconclusive
COc1ccc(NC(=O)c2cc(S(=O)(=O)N3CCc4ccccc43)cn2C)cc1OC	none (no result: TDP1 inh)
Brc1cc(Br)c2ncnc(N3CCCCC3)c2c1	TDP1 cell noCPT 13µM, TGFb inhibitor 6.3µM, DT40 TDP1 CPT 21µM | TGFb confirm 9.2µM | HepG2 tox-2 4.1µM | CCL64 TGFb inh inconclusive | TGFb COP inh inactive
C[C@@H]1CCCCO[C@H](CN(C)Cc2ccc(Cl)c(Cl)c2)[C@H](C)CN([C@@H](C)CO)C(=O)c2cc(NC(=O)Nc3ccc(F)cc3)ccc2O1	TDP1 cell noCPT 5.8µM, TGFb inhibitor 10µM, IL1B secr inh inconclusive, DT40 TDP1 CPT 9.2µM (no result: TDP1 inh) | TGFb confirm 5.8µM | HepG2 tox-2 inconclusive | CCL64 TGFb inh 5.8µM | TGFb COP inh inactive
C=CCn1c(CSCc2ccc(Cl)cc2)nnc1SCC(=O)NCc1ccccc1	TDP1 cell noCPT inconclusive, TGFb inhibitor 8.9µM | TGFb confirm inconclusive | HepG2 tox-2 inactive | CCL64 TGFb inh inactive | TGFb COP inh inactive
CCc1ccccc1N(CC)C(=O)c1cn(C)c(=O)c2cc(OC)c(OC)cc12	TDP1 cell noCPT inconclusive
COc1ccc2[nH]c(=O)c(CN(C)C(=O)c3ccncc3)cc2c1	none
COCC(=O)N(C)[C@H]1C[C@H]2c3[nH]c4ccccc4c3CCN2C(=O)[C@H]1[C@H](C)O	TDP1 cell noCPT inconclusive (no result: TDP1 inh)
CC(C)c1ccccc1OCC(=O)NC1CCCc2ccccc21 (centres undefined)	TDP1 cell noCPT inconclusive, TGFb inhibitor 16µM, DT40 TDP1 CPT inconclusive | TGFb confirm 18µM | HepG2 tox-2 inconclusive | CCL64 TGFb inh inconclusive | TGFb COP inh inactive
OCc1ccc(-c2nn(Cc3ccccc3)c3ccccc23)o1	TDP1 cell noCPT 18µM!, TGFb inhibitor 2.8µM, DT40 TDP1 CPT 11µM! | TGFb confirm 1µM | HepG2 tox-2 0.65µM | CCL64 TGFb inh inconclusive | TGFb COP inh inactive
O=C(CCn1c(=O)c2cccn2c2cccnc21)Nc1ccccc1Br	TDP1 cell noCPT inconclusive (no result: IL1B secr inh)
Cc1cccc(NC(=O)CSc2n[nH]c(-c3ccncc3)n2)c1	TGFb inhibitor 3.5µM | TGFb confirm 5.2µM | HepG2 tox-2 inactive | CCL64 TGFb inh 10µM | TGFb COP inh inactive
C[C@@H](C(=O)NCCc1ccccc1)N1C(=O)N2CCc3c([nH]c4ccccc34)[C@@]2(C)C1=O	TDP1 cell noCPT inconclusive, TGFb inhibitor 10µM, DT40 TDP1 CPT 18µM (no result: TDP1 inh) | TGFb confirm 16µM | HepG2 tox-2 inconclusive | CCL64 TGFb inh inconclusive | TGFb COP inh inactive
O=C(Nc1ccc(N2CCN(C(=O)c3ccccc3)CC2)cc1)c1ccc([N+](=O)[O-])o1	TDP1 cell noCPT 1.8µM, TGFb inhibitor 5.6µM, IL1B secr inh -96, HepG2 tox-1 13µM, DT40 TDP1 CPT 2.1µM | TGFb confirm 7.3µM | HepG2 tox-2 23µM | CCL64 TGFb inh inconclusive | TGFb COP inh inactive
CCN1C(=O)[C@H]2[C@H]3[C@H](O)[C@H](O)C/C(=N/O[C@@H]4O[C@@H](COC(C)=O)[C@@H](OC(C)=O)[C@@H](OC(C)=O)[C@H]4OC(C)=O)[C@@H]3CC[C@@H]2C1=O	none (no result: TDP1 cell noCPT, TGFb inhibitor, IL1B secr inh, HepG2 tox-1, DT40 TDP1 CPT)
C[C@@H]1CN([C@@H](C)CO)C(=O)c2cccc(NC(=O)Nc3ccc(F)cc3)c2O[C@@H]1CN(C)Cc1ccc(Oc2ccccc2)cc1	TDP1 cell noCPT 18µM, TGFb inhibitor 4µM, DT40 TDP1 CPT 13µM | TGFb confirm 16µM | HepG2 tox-2 inconclusive | CCL64 TGFb inh 6.5µM | TGFb COP inh inactive
CCC(C(=O)Oc1c(C(C)C)cccc1C(C)C)c1ccccc1 (centres undefined)	TGFb inhibitor inconclusive | TGFb confirm inconclusive | HepG2 tox-2 inactive | CCL64 TGFb inh 21µM | TGFb COP inh inactive
CC(C)n1ncc2c(C(=O)N3CCN(Cc4ccc(Cl)s4)CC3)cc(C3CC3)nc21	TDP1 cell noCPT inconclusive, TGFb inhibitor 10µM, IL1B secr inh inconclusive, DT40 TDP1 CPT inconclusive | TGFb confirm inconclusive | HepG2 tox-2 inactive | CCL64 TGFb inh inconclusive | TGFb COP inh inactive
Cc1nn(-c2ccccc2)c(C)c1/C=N/NC(=O)c1cc(C23CC4CC(CC(C4)C2)C3)[nH]n1	TDP1 cell noCPT inconclusive, TGFb inhibitor inconclusive, DT40 TDP1 CPT inconclusive
CC(NC(=O)c1ccc2c(c1)sc1nc(-c3ccc(F)cc3)cn12)C12CC3CC(CC(C3)C1)C2 (centres undefined)	none (no result: IL1B secr inh)
Cc1nn(-c2ccccc2)c(C)c1/C=N/n1cnnc1	none
Cc1ccc(OCCSc2nc3ccccc3n2CC(=O)N2CCCCC2)cc1C	TDP1 cell noCPT inconclusive, DT40 TDP1 CPT inconclusive (no result: IL1B secr inh)
COc1ccc(C(=O)CSc2cc(C)nc(SCC(=O)c3ccc(C)cc3)n2)cc1	TGFb inhibitor inconclusive | TGFb confirm inconclusive | HepG2 tox-2 inactive | CCL64 TGFb inh inactive | TGFb COP inh inactive
